Source: paper PMC4336329 (PLoS ONE, 2015)
Among all 310,000 compounds or so, about 14,000 (4.5%) showed an effect of 50% or more. Effects have a minus sign here. Shown is part of a subset that was picked to be rich in strong results.

target: human ether-à-go-go-related gene (hERG) potassium channel (human, UniProt Q12809); test: primary screen, population patch clamp on CHO cells stably expressing hERG; higher = less effect of the substance
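Further: peak tail current of the secondary pulse compared with the same well before compound.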

Chain of human ether-à-go-go-related gene (hERG) potassium channel (Q12809 whole entry, looked up): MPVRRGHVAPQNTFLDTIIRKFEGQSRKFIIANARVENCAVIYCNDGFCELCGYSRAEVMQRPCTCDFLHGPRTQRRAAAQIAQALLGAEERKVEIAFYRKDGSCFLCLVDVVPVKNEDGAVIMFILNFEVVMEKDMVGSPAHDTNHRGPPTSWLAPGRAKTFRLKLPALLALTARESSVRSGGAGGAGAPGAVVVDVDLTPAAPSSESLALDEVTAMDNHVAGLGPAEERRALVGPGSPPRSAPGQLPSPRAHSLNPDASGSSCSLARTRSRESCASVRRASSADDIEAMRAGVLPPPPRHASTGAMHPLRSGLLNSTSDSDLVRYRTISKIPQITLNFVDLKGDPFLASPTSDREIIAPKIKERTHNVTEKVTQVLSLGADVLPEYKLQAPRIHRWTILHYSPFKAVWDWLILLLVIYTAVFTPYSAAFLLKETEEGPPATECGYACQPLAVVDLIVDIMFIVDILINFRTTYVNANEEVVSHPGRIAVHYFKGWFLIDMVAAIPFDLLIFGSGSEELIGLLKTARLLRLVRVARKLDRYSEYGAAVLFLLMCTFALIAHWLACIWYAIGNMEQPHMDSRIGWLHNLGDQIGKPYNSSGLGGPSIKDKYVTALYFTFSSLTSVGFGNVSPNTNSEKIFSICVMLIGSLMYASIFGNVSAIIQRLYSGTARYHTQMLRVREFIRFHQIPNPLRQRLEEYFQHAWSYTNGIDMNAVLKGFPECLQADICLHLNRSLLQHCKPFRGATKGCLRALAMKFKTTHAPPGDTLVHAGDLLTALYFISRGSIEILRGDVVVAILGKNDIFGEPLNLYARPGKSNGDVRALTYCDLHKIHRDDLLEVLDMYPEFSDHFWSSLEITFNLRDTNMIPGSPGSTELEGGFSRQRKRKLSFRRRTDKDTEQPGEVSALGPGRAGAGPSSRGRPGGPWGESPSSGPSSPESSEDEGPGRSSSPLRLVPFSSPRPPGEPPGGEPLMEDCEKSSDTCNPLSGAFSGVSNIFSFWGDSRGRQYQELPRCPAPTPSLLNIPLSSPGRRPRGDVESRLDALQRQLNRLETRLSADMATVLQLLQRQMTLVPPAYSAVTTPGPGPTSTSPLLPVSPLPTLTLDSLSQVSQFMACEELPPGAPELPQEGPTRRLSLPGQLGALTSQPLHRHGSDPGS

| Structure (SMILES) | hERG current change (%, negative = inhibition) at 10uM [%] |
| --- | --- |
| O=C(NCc1ccccc1)C1=C[C@H](c2coc3ccccc3c2=O)C[C@H](OCCCCO)O1 | -55.4 |
| COc1ccc(Nc2c(C)cccc2C)cc1 | 17.7 |
| O=C(N/C(=C/c1ccc(Br)cc1)C(=O)N1CCOCC1)c1cccs1 | -5.65 |
| COc1ccc(-c2n[nH]c3c2CN(C(=O)c2ccc(OC)c(OC)c2)CC3)cc1 | -15.5 |
| O=C(/C(=C(/[O-])c1ccccc1)[n+]1ccccc1)c1ccc([N+](=O)[O-])cc1 | 6.47 |
| Fc1ccc(Cn2nnnc2C(c2cccs2)N2CCN(C3CCCCC3)CC2)cc1 (stereo not drawn) | -66.4 |
| CC(=O)Nc1ccc(CN2CCCC(CO)(Cc3cccc(Cl)c3)C2)cc1 (stereo not drawn) | -39.2 |
| COc1ccc(CN2CCC(n3nccc3NC(=O)c3cccc(F)c3)CC2)cc1O | -80.4 |
| C/C(=C\c1ccccc1)CN1CCN(Cc2ccc(C)o2)C(CCO)C1 (stereo not drawn) | -13.4 |
| OC(CNCc1ccccc1)c1ccccc1 (stereo not drawn) | 4.68 |
| CCN(CC)c1ccc(NC(=O)c2ccccc2F)cc1 | -9.39 |
| COc1cc([N+](=O)[O-])c(C(=O)N2CCOCC2)c([N+](=O)[O-])c1 | 7.66 |
| Fc1ccccc1CN1CCN(c2ccc(Cl)cc2)CC1 | 1.71 |
| Cc1nc(-c2cccc(S(=O)(=O)N3CCOCC3)c2)cs1 | -2.11 |
| N#Cc1ccc2c(c1)nnn2-c1ccccc1 | 1.85 |
| O=C(/C=C/c1ccco1)Nc1cccc2cccnc12 | -1.87 |
| O=C(NCc1ccco1)c1ccc2c(=O)n(Cc3ccco3)c(SCC(=O)N3CCCC3)nc2c1 | -76.4 |
| COc1cc(SC)ccc1C(=O)N1CCN(c2ccc(O)cc2)CC1 | -34.2 |
| COc1cccc(NC(=O)c2ccc(S(=O)(=O)NCc3cccnc3)cc2)c1 | -0.62 |
| CCN(CC(=O)NCc1cccs1)C(=O)CCCOc1ccc(C(C)(C)C)cc1 | -52.6 |
| COc1ccc(NC(=O)c2cc(OC)c(OC)c(OC)c2)cc1S(=O)(=O)N1CCCCC1 | 15.5 |
| CCCCCCCNC(=O)C1(CC2CC(c3ccc(Cl)cc3)=NO2)CCN(C(=O)OC(C)(C)C)CC1 (stereo not drawn) | 21.1 |
| CS(=O)(=O)c1ccc(Cl)c(NC(=O)c2cccc(N3C(=O)CCC3=O)c2)c1 | 0.801 |
| Cc1ccc(/C(=C\CN2CCCC2)c2ccccn2)cc1.Cl | -55.4 |

| Structure (SMILES) | hERG current change (%, negative = inhibition) at 10uM [%] |
| --- | --- |
| O=C(CSc1nncn1-c1cccnc1)Nc1cccc(C(F)(F)F)c1 | -57.7 |
| CCOc1ccc(S(=O)(=O)Nc2ccc3c(c2)OCO3)cc1 | -14.9 |
| CCCCCOC(=O)C1=C(C)NC(=O)NC1c1ccc(OC)cc1 (stereo not drawn) | 5.95 |
| CCCn1c(SCC(=O)NCc2ccccc2)n[nH]c1=O | 7.49 |
| FC(F)(F)C1=CC(c2ccc(Cl)cc2)=NCCN1 | -16.1 |
| C=C(C)CSc1nc2c(c(=O)[nH]c(=O)n2C)n1Cc1ccccc1 | -12.3 |
| CSc1ccc(NC(=O)NCc2ccccc2)cc1 | 19 |
| NC(=S)Nc1ccc(C(F)(F)F)cc1Cl | 0.127 |
| Clc1ccc(-c2noc(/C=C/c3ccccc3)n2)cc1 | 18.2 |
| Cc1ccc(OCCSc2nnc(-c3ccncc3)n2C)cc1 | -28.9 |
| CCCn1cc(CN2CCC(Cc3cccc(F)c3)(C(=O)OCC)CC2)c(C)n1 | -67.2 |
| CCCCc1n(CC(=O)c2ccc(Cl)cc2)c2ccccc2[n+]1C.[Br-] | 8.02 |
| CCc1ccc(CN2CCC(Oc3ccc(C(=O)N4CCCCC4)cc3)CC2)cc1 | -78.4 |
| N/C(Cc1ccc([N+](=O)[O-])cc1)=N\OC(=O)Cc1ccc(Cl)cc1 | -4.39 |
| CCOC(=O)c1sc(NC(=O)CSc2nncn2C)nc1C | 9.68 |
| C=CCn1c(SCc2ccccc2)nnc1-c1cccnc1 | -20.5 |
| CC(=O)Nc1ccc(S(=O)(=O)N(C)CC(=O)OCC(=O)Nc2ccc3c(c2)OCO3)cc1 | 9.31 |
| O=S(=O)(Nc1cccc(-n2cnnn2)c1)c1ccccc1C(F)(F)F | 12 |
| Cl.OC(CNC1CCCC1)COc1c(F)cc(Br)cc1F (stereo not drawn) | -27.3 |
| CCCCCn1c(C(C)NC(=O)CCC)nc2ccccc21 (stereo not drawn) | -48.4 |
| O=C(NC1CCCCCC1)C1CC(=O)N(Cc2ccccc2)C1 (stereo not drawn) | 5.17 |
| Cc1cc(C)c(OCCCNCc2ccccc2)c(Br)c1.O=C(O)C(=O)O | -10.7 |
| COc1ccc(CNC(=O)C2CCCN(S(=O)(=O)N3CC(C)CC(C)C3)C2)c(OC)c1 (stereo not drawn) | -6.97 |
| CC(=O)NNC(=O)CSc1nnc(-c2ccccc2)c(-c2ccccc2)n1 | 19.4 |

| Structure (SMILES) | hERG current change (%, negative = inhibition) at 10uM [%] |
| --- | --- |
| CCNC(=O)COc1ccc(/C=C2\COc3ccccc3C2=O)cc1OC | -71.8 |
| Cc1c(CCOC(=O)C23CC4CC(CC(C)(C4)C2)C3)sc[n+]1CC(=O)c1ccccc1.[Br-] | -26.7 |
| Cn1c(=O)n(CC(=O)N2CCOCC2)c2ccccc21 | 3.76 |
| O=C(CCC(=O)c1cccs1)Nc1ccccc1F | 3.01 |
| C/C(=N\NC(=O)C1CC1c1ccccc1)c1ccc(C)s1 (stereo not drawn) | -6.02 |
| CC(C)(CO)NCc1ccccc1OCC(=O)Nc1ccccc1 | -14 |
| O=C(c1sccc1-c1ccccc1)N1CCN(S(=O)(=O)c2ccccc2F)CC1 | -49.3 |
| O=C(NC(=S)N1C[C@H]2C[C@H](C1)c1cccc(=O)n1C2)c1ccc(Cl)cc1 | -8.28 |
| O=C(C1CCCC1)N1CCC(CO)(Cc2ccccc2Cl)CC1 | -44.3 |
| COc1cc(OC)c2c(-c3ccccc3)cc(=O)oc2c1C(CCN1CCCCC1)c1ccc(N(C)C)cc1 (stereo not drawn) | -25 |
| O=C(CCN1CCCCC1)NCC(=O)Nc1ccc(Br)cc1C(=O)c1ccccc1 | -77.6 |
| CCCCCn1c(SC(C)C(C)=O)nc2c1c(=O)[nH]c(=O)n2C (stereo not drawn) | -92.5 |
| COc1ccc(CC(=O)N/N=C/c2cc([N+](=O)[O-])cc(Br)c2O)cc1 | 6.88 |
| COc1cnn(-c2ccc(Br)cc2)c(=O)c1SCc1ccccc1 | -65.6 |
| CCOC(=O)c1nnn(-c2nonc2N)c1COc1c(C=O)cccc1OC | -6.2 |
| COC(=O)c1ccc(CN2CCC(CO)(Cc3ccc(OC)cc3)CC2)cc1 | -66.1 |
| Cc1c(C(c2ccc(O)cc2)c2c(C)n(C)n(-c3ccccc3)c2=O)c(=O)n(-c2ccccc2)n1C | -7.93 |
| Cc1c(NC(=O)c2noc3c2CCc2ccccc2-3)c(=O)n(-c2ccccc2)n1C | -52.9 |
| COc1ccc(C(=O)N(Cc2nc(-c3ccc(C)cc3)no2)C(C)C)cc1OC | -31.4 |
| O=C(NC1CCCCCC1)c1ccc2nc3cc(Cl)ccc3c(=O)n2c1 | 7.94 |
| CC(C(=O)NCCCn1ccnc1)(c1ccccc1)c1ccccc1.Cl | -73.1 |
| O=C1CCC(c2ccccc2)=NN1 | 9.05 |
| CCN(CC)c1cc(C)c2cc(NC(=O)c3ccc(Br)o3)ccc2n1 | -76.1 |
| COCC1CCCN(Cc2nc(Cc3ccccc3)no2)C1 (stereo not drawn) | 11.6 |

| Structure (SMILES) | hERG current change (%, negative = inhibition) at 10uM [%] |
| --- | --- |
| C/C=C/Cn1c(N2CCCCCC2)nc2c1c(=O)[nH]c(=O)n2C | -5.14 |
| O=C1COc2ccc(S(=O)(=O)CCC(=O)N3CCN(c4cccc(C(F)(F)F)c4)CC3)cc2N1 | -46.3 |
| Cc1c(C)n2c3c(cccc13)CC2 | -0.781 |
| CCCCn1c(O)c(C=NCCN2CCCCC2)c(=O)[nH]c1=O | -2.31 |
| COc1cc(CN2CCCC(CO)(Cc3ccccc3C)C2)cc2c1OCO2 (stereo not drawn) | -27.9 |
| O=C(CCc1nnc2ccc(NCc3ccc(F)cc3)nn12)NC1CCCC1 | -0.461 |
| C=C(C)COc1ccc(-c2nc(N)ncc2-c2ccccc2OC)c(O)c1 | -31.6 |
| COc1cc(C(=O)N/N=C/c2sc(N3CCOCC3)nc2-c2ccccc2)cc(OC)c1OC | 3.33 |
| CCN1C(=O)[C@@H]2[C@@H](c3ccc(-c4ccc5c(c4)OCO5)cc3)N3CCCC[C@@]3(C(=O)OC)[C@@H]2C1=O.O=C(O)C(F)(F)F | 21 |
| O=C(O)/C=C/C(=O)Nc1ccc(Cl)cc1C(=O)c1ccccc1 | -7.6 |
| O=C(c1ccc(OC2CCN(Cc3cccc(F)c3)CC2)cc1)N1CCCCC1 | -23.4 |
| CCN1CCN(S(=O)(=O)c2ccc(Cl)c(C(=O)N(C)Cc3cccc(Cl)c3Cl)c2)CC1 | -61.3 |
| O=C(Nc1ccc(-c2nc3ccccc3s2)c(O)c1)C1=COCCO1 | -73.1 |
| CCN1C(=O)c2cccc3c(NS(=O)(=O)c4ccc(NC(C)=O)cc4)ccc1c23 | -8.89 |
| CCn1c(SCc2ccc(OC)c(F)c2)nc2ccccc2c1=O | 23.4 |
| CCOC(=O)c1c(NC(=O)CSc2cccc[n+]2[O-])sc(C(=O)Nc2ccccc2)c1C | -30.1 |
| CCN(CC(=O)Nc1cc(Cl)ccc1C)C(=O)c1cc([N+](=O)[O-])ccc1N1CCOCC1 | -18.5 |
| Oc1ccccc1N1CCN(c2ncnc3scc(-c4ccccc4)c23)CC1 | 4.04 |
| Cc1ccccc1OC(C)C(=O)NC1CCCC1 (stereo not drawn) | -2.63 |
| O=C(c1ccc(N2CCCC2=O)cc1)N1CCN(c2ccccc2Cl)CC1 | -12.1 |
| O=C(O)c1cc(-c2cccs2)nn1-c1cccc(Cl)c1 | 17.8 |
